Source: PubChem BioAssay (several laboratories)
Only some compounds are listed: those with a hit (about 4.3% of all), similar ones and a draw of the others.
SMARCA2 act: increases SMARCA2 function in MMTV reporter cells | MG213 cells, MMTV-luciferase reporter, dexamethasone, overnight | activation, % at 9.1 µM | 370,000 tested, 1% active; in the data active = activation above about 7.8%;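 also: 0% = vehicle wells and 100% = reference activator wells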
FGF22 binding: FGF22 (human) thermal shift binding; Q9HCT0; recombinant FGF22 thermal shift, SYPRO orange fluorescence; percent of sucrose octasulfate shift, DMSO zero; activity (Tm shift, normalised), % at 9.99 µM; 340,000 tested, 1.5% active;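 active = mean Tm shift, scaled 0 neutral to 100 positive control, at about 1.3% or above, every replicate too, limit read from the data; inconclusive = no clear call, values can overlap the other calls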
Target sequence (Q9HCT0 whole entry, looked up): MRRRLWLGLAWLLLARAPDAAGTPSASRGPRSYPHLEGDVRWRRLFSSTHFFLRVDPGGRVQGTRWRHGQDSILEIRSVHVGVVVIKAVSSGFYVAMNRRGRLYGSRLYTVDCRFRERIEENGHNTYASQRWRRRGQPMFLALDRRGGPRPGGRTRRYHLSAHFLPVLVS
Wnt bcat act: activates Wnt/beta-catenin signaling in a reporter cell assay; activator, plate reader; activation, % at 9.35 µM; 300,000 tested, 1.2% active; AID 743398; in the data active = activation above about 30%, passing the limit was not always enough; inconclusive = no clear call, values can overlap the other calls;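 also: 0% = neutral control wells and 100% = positive control wells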
MITF TRPM1 HTS: increases MITF-driven TRPM1 promoter luciferase signal; 300,000 tested, 0.75% active; AID 588334; activation, % at 12.5 µM; SK-MEL-5 TRPM1-promoter luciferase, 24 h; % of positive control, neutral wells = 0;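 active = mean activation of at least 80% with every replicate also reaching 80%; inconclusive = mean reaches 80% but some replicate falls short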;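 also: 0% = neutral control wells and 100% = parthenolide positive control wells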
esBAF inh: inhibitors of esBAF chromatin remodeling in mouse ES cells | reporter increase, % at 12.5 µM | 350,000 tested, 2% active | AID 602393 | Bmi1-luciferase knock-in reporter, 24 h; 100% = twice the neutral-well signal; in the data active = activation above about 40%; inconclusive = no clear call, values can overlap the other calls;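 also: 0% = median of the plate's neutral control wells and 100% = double that signal; a rise in the Bmi1 reporter signal indicates esBAF inhibition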
MLL AF4-AF9 inh: MLL-AF4/AF9 protein interaction inhibition | P42568 | AlphaScreen, biotin-AF4 peptide binding to FLAG-AF9 | inhibition, % at 10 µM | 350,000 tested, 0.47% active;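 active = every replicate reaching a set inhibition limit, whatever the replicate mean, cut at about 25% in these data; inconclusive = mean inhibition reaches that limit but some replicates miss it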;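 also: 0% = plate neutral control median and 100% = total signal loss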
Ring1 derepress: esBAF inhibition confirmed by Ring1 de-repression | mouse ESC E14, Ring1 mRNA RT-qPCR fold change | fold change at 33 µM | 550 tested, under 10 active | shares compounds with esBAF inh;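 active = Ring1 gene expression raised more than 2-fold over untreated cells in both replicates at either tested dose; inconclusive = only one replicate above 2-fold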;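 also: Ring1 transcript normalised to actin housekeeping signal by TaqMan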
Fgf4 repress: esBAF inhibition confirmed by Fgf4 repression; shares compounds with esBAF inh; mouse ESC E14, Fgf4 mRNA qPCR fold change; stronger effect = lower value; Fgf4 expression fold change at 33 µM; 550 tested, 4% active; AID 743177;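 active = Fgf4 expression under 0.8 fold of control in both repeat measurements at one or both tested doses; inconclusive = under 0.8 fold in just a single repeat measurement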;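 also: Fgf4 transcript normalised to actin in duplex TaqMan qPCR; cells exposed to compound for 24 h before lysis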
Bmi1 derepress: esBAF inhibition confirmed by Bmi1 de-repression; shares compounds with esBAF inh; mouse ESE14 ES cells, Bmi1 mRNA qPCR fold; stronger effect = higher value; fold change at 33 µM; 550 tested, under 10 active; AID 743180;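 active = Bmi1 expression fold change above 6 at either tested concentration, seen in replicate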
A549 tox SP: A549 cell cytotoxicity | 550 tested, under 10 active | shares compounds with esBAF inh | plate reader | cell viability change % (negative = cytotoxic), % at 25 µM, hits read low | AID 743188; call rule not given here
HepG2 cytotox SP: HepG2 cell cytotoxicity at single point. shares compounds with esBAF inh. plate reader; stronger effect = lower value. activity change, negative = inhibition, % at 25 µM. 550 tested, 4% active; in the data active = activity change below about -50%
HEK293 cytotox SP: kills or reduces viability of HEK293 cells | shares compounds with esBAF inh | 550 tested, 3% active | HEK293 cytotoxicity, plate reader | activity change, negative = inhibition, % at 25 µM, hits read low; in the data active = activity change below about -38%, passing the limit was not always enough
An asterisk follows results filed as active; u = inconclusive; x = no result given.

SMILES	SMARCA2 act	FGF22 binding	Wnt bcat act	MITF TRPM1 HTS	esBAF inh	MLL AF4-AF9 inh	Ring1 derepress	Fgf4 repress	Bmi1 derepress	A549 tox SP	HepG2 cytotox SP	HEK293 cytotox SP
Brc1ccccc1-c1nnc(COc2cccc3cccnc23)o1	3	x	x	7	x	x	x	x	x	x	x	x
c1ccc(Cn2cnc3ccccc32)cc1	2	x	x	63	106*	x	1.4	1	1.7	0	-24	-10
CN(C)c1ccc(-c2ccc3oc(-c4ccsc4)cc(=O)c3c2)cn1	7	0	38*	124*	69*	x	1.1	0.86	1.1	-22	10	-24
C=CCNc1nc2cc(-c3ccccc3OC)sc2c(=O)n1C	4	0	10	x	59*	-3	1.1	1	2.1	-11	-24	-5
Cc1ccc(NCSc2ccc(Cl)cc2)cc1	4	0	16	50	72*	0	0.96	1.1	1.5	-16	42	-2
CSCc1nc2sc(C(=O)Nc3nc(C)cs3)c(C)c2c(=O)[nH]1	4	1	4	49	60*	0	1.2	1.1	1.3	-3	-19	2
Cc1ccc(C(=O)NCC(=O)Nc2ccc3c(c2)CCC3)cc1	2	0	-2	46	72*	-2	0.89	0.88	1.4	-2	-8	-8
Cc1cccc(NC(=O)CSc2n[nH]c(-c3ccncc3)n2)c1	-2	x	-6	-10	2	x	x	x	x	x	x	x
COc1ccccc1C(=O)Oc1ccccc1C(=O)Nc1ccccc1	6	42	27	21	69*	-1	1.2	0.95	1.4	-14	-23	-16
COc1ccc2oc(=O)c(-c3nnc(N)s3)cc2c1	4	0	u	33	x	-3	x	x	x	x	x	x
O=C(Nc1ccccc1N1CCOCC1)c1cc(-c2ccncc2)nc2ccccc12	-2	0	-2	-1	0	14	x	x	x	x	x	x
Cc1cc(C)c2nc(-c3ccccc3)ccc2c1	4	0	14	x	63*	-3	0.93	u	1.6	-13	-17	-9
O=C(CC(=O)c1ccccc1)Nc1ccccc1	6	-1	34*	x	76*	2	1.2	0.91	1.4	-2	-19	-3
C[C@H]1CN([C@@H](C)CO)C(=O)c2cc(NC(=O)Nc3ccc(F)cc3)ccc2O[C@H]1CN(C)C(=O)Nc1cccc2ccccc12	x	0	x	x	-4	-2	x	x	x	x	x	x
Cc1ccc2c(CN(C)Cc3cccc(F)c3)cc(=O)oc2c1	3	0	0	88*	90*	0	0.97	u	1.6	4	-6	-11
C=CCn1c(C)csc1=Nc1ccc(C(C)=O)cc1	1	0	4	37	x	4	x	x	x	x	x	x
O=C(NNC(=O)c1ccccc1O)c1ccc(S(=O)(=O)Nc2ccccc2)cc1	0	1	-2	-18	7	11	x	x	x	x	x	x
Cc1ccc(C(=O)Cc2ccccc2)c(O)c1	-2	0	6	39	62*	4	1	1	1.6	-10	-31	-13
COc1cc(C=O)c(Br)cc1OCc1ccc(C)cc1	1	x	x	21	81*	x	1.5	1.1	1.9	-5	3	-11
CC(C)NC(=O)N(C)C[C@@H]1Oc2ccc(NC(=O)C3CC3)cc2CC(=O)N([C@H](C)CO)C[C@@H]1C	x	x	x	x	-3	-5	x	x	x	x	x	x
Cc1nc(Nc2ccccc2)sc1C(=O)c1ccc(F)cc1	0	0	10	53	66*	9	1.1	0.88	1.5	7	-12	0
CCOC(=O)C1CCN(c2ccc(Cl)nn2)CC1	0	0	1	5	x	-8	x	x	x	x	x	x
CCc1sc(C(=O)Nc2ccc3nc(C)sc3c2)cc1C	2	1	13	90*	80*	-5	1.1	0.61*	1.5	-5	15	-5
c1ccc(CCc2nc(-c3cccnc3)no2)cc1	1	x	x	71	59*	x	1.1	0.9	1.6	-15	-25	-19
Cc1cc(C(=O)Nc2sc(C)c(-c3ccc(F)cc3)c2C(N)=O)no1	5	x	x	79	78*	x	1	0.97	1.4	7	-17	-3
SMILES	SMARCA2 act	FGF22 binding	Wnt bcat act	MITF TRPM1 HTS	esBAF inh	MLL AF4-AF9 inh	Ring1 derepress	Fgf4 repress	Bmi1 derepress	A549 tox SP	HepG2 cytotox SP	HEK293 cytotox SP
Oc1cccc(/C=N/N2CCCCC2)c1O	3	0	u	67	61*	0	1	1.2	1.9	-12	-43	-16
COC(=O)c1[nH]c2ccc(Cl)cc2c1NC(=O)C1CC1	0	x	1	13	9	x	x	x	x	x	x	x
C[C@@H]1CN([C@H](C)CO)C(=O)CCCn2cc(nn2)CO[C@@H]1CN(C)C(=O)Nc1ccccc1C(F)(F)F	x	x	x	x	2	x	x	x	x	x	x	x
COc1cccc(CN(C)C(=O)c2ccc(COc3ccc(Cl)cc3)cc2)c1OC	0	0	11	u	59*	2	1.2	0.86	1.8	-7	-32	-1
CC(CCc1ccccc1)NCC(O)c1ccc(O)c(C(N)=O)c1 (stereo unspecified)	2	0	0	-3	1	-2	x	x	x	x	x	x
COc1cc(/C=C/c2nc3ccccc3c(=O)[nH]2)ccc1OC(F)F	3	0	35*	u	56*	-2	1.2	1	1.5	-8	-24	-1
CN1C(=O)c2cc(NC(=O)c3ccc(F)cc3)ccc2OC[C@@H]2O[C@@H](CC(=O)O)CC[C@@H]21	x	0	x	x	-4	-1	x	x	x	x	x	x
COc1ccc(NC(=O)c2csc3c2CCCC3)cc1	x	0	24	58	69*	-14	0.94	0.97	1.5	-8	-51*	-21
CC(c1ccccc1)c1nnc(NC(=O)Nc2ccccc2F)s1 (stereo unspecified)	1	0	0	u	80*	7	1.3	0.88	1.2	-8	-37	-2
C[C@H](CO)N1C[C@H](C)[C@H](CN(C)CC2CCCCC2)Oc2ccc(NC(=O)c3ccncc3)cc2CC1=O	x	0	x	x	0	-1	x	x	x	x	x	x
CC(C)NC(=O)NCC[C@@H]1CC[C@@H](NS(=O)(=O)c2ccc(Oc3ccccc3)cc2)[C@@H](CO)O1	x	0	x	x	7	3	x	x	x	x	x	x
